# About 8,800 targets were measured; listed, in parts, are those with a hit and a random draw of the rest. About 0.5% of all pairs of compound and target were hits. Unmarked numbers belong to inactive results.
# What was measured:
# Assay in all cases: log2 fold change, soluble protein after heating vs DMSO (PISA); higher = thermal stabilisation; K562 lysate, 10 uM; active = over 0.2 and 3.5 SD of the protein, either way, in both replicates (recomputed)
# lapatinib = compound: CS(=O)(=O)CCNCc1ccc(-c2ccc3ncnc(Nc4ccc(OCc5cccc(F)c5)c(Cl)c4)c3c2)o1 [lapatinib]
# In short: (§1)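 The values are log-two fold changes in thermal stability compared with solvent controls and come from duplicates. They were obtained by TMTpro 16plex LC-MS/MS, with channel sums equalised, on the supernatant after 21,000xg for 90 min. That supernatant came from crude K562 extract at 1 mg/mL protein treated with 10 μM compound for 30 min, heated for 3 min across 48°C-58°C, pooled and brought to 0.5% NP-40 at 4°C.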
# crizotinib = compound: C[C@@H](Oc1cc(-c2cnn(C3CCNCC3)c2)cnc1N)c1c(Cl)ccc(F)c1Cl [crizotinib]
# In short: as §1
# [1] = compound: C[C@H](C1=CC=C(C=C1)C(=O)NC2=C3C=CNC3=NC=C2)N
# In short: as §1
# duvelisib = compound: C[C@H](Nc1ncnc2nc[nH]c12)c1cc2cccc(Cl)c2c(=O)n1-c1ccccc1 [duvelisib]
# In short: as §1
# gandotinib = compound: Cc1cc(Nc2cc(CN3CCOCC3)c3nc(C)c(Cc4ccc(Cl)cc4F)n3n2)n[nH]1 [gandotinib]
# In short: as §1
# tozasertib = compound: Cc1cc(Nc2cc(N3CCN(C)CC3)nc(Sc3ccc(NC(=O)C4CC4)cc3)n2)n[nH]1 [tozasertib]
# In short: as §1
# doramapimod = compound: Cc1ccc(-n2nc(C(C)(C)C)cc2NC(=O)Nc2ccc(OCCN3CCOCC3)c3ccccc23)cc1 [doramapimod]
# In short: as §1
# [2] = compound: Cc1cccc(CC(=O)N2CCc3c2ccc(-c2cn(C)c4ncnc(N)c24)c3F)n1
# In short: as §1
# pictilisib = compound: CS(=O)(=O)N1CCN(Cc2cc3nc(-c4cccc5[nH]ncc45)nc(N4CCOCC4)c3s2)CC1 [pictilisib]
# In short: as §1
# bafetinib = compound: Cc1ccc(NC(=O)c2ccc(CN3CC[C@H](N(C)C)C3)c(C(F)(F)F)c2)cc1Nc1nccc(-c2cncnc2)n1 [bafetinib]
# In short: as §1
# UniProt P22692, sequence (P22692 whole entry, looked up): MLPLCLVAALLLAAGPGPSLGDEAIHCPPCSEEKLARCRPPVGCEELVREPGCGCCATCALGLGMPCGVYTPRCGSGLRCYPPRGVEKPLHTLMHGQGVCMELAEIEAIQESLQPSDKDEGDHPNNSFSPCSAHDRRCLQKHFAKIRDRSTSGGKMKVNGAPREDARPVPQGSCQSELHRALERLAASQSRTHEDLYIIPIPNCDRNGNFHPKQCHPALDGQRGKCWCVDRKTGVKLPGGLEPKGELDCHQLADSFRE
# UniProt P28161, sequence (P28161 whole entry, looked up): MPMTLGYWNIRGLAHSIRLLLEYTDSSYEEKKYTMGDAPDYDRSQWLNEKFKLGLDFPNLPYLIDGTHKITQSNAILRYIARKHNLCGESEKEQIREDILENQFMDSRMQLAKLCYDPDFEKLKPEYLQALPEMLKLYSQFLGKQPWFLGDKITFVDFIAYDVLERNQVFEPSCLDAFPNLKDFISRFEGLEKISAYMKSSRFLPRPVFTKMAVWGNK
# UniProt Q9BXW7, sequence (Q9BXW7 whole entry, looked up): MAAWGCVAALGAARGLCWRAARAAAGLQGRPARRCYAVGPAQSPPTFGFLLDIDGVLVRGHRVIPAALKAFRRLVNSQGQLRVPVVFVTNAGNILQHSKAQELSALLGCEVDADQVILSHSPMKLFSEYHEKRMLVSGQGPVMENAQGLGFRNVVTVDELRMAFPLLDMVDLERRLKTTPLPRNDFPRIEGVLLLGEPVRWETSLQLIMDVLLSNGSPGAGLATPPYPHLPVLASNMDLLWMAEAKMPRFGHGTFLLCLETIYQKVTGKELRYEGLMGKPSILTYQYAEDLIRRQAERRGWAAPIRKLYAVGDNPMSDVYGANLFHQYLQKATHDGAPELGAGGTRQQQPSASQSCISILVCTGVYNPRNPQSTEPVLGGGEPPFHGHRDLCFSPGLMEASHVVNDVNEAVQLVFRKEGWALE
# UniProt Q99795, sequence (Q99795 whole entry, looked up): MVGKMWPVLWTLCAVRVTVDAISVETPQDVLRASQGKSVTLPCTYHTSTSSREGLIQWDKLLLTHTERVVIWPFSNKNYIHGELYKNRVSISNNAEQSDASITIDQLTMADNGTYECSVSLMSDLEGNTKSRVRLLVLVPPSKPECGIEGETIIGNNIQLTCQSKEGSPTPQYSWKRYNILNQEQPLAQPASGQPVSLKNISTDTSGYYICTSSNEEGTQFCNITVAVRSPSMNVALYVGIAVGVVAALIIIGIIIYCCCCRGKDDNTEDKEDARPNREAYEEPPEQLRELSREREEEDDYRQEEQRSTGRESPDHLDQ
# UniProt Q9P2P5, sequence (Q9P2P5 whole entry, looked up): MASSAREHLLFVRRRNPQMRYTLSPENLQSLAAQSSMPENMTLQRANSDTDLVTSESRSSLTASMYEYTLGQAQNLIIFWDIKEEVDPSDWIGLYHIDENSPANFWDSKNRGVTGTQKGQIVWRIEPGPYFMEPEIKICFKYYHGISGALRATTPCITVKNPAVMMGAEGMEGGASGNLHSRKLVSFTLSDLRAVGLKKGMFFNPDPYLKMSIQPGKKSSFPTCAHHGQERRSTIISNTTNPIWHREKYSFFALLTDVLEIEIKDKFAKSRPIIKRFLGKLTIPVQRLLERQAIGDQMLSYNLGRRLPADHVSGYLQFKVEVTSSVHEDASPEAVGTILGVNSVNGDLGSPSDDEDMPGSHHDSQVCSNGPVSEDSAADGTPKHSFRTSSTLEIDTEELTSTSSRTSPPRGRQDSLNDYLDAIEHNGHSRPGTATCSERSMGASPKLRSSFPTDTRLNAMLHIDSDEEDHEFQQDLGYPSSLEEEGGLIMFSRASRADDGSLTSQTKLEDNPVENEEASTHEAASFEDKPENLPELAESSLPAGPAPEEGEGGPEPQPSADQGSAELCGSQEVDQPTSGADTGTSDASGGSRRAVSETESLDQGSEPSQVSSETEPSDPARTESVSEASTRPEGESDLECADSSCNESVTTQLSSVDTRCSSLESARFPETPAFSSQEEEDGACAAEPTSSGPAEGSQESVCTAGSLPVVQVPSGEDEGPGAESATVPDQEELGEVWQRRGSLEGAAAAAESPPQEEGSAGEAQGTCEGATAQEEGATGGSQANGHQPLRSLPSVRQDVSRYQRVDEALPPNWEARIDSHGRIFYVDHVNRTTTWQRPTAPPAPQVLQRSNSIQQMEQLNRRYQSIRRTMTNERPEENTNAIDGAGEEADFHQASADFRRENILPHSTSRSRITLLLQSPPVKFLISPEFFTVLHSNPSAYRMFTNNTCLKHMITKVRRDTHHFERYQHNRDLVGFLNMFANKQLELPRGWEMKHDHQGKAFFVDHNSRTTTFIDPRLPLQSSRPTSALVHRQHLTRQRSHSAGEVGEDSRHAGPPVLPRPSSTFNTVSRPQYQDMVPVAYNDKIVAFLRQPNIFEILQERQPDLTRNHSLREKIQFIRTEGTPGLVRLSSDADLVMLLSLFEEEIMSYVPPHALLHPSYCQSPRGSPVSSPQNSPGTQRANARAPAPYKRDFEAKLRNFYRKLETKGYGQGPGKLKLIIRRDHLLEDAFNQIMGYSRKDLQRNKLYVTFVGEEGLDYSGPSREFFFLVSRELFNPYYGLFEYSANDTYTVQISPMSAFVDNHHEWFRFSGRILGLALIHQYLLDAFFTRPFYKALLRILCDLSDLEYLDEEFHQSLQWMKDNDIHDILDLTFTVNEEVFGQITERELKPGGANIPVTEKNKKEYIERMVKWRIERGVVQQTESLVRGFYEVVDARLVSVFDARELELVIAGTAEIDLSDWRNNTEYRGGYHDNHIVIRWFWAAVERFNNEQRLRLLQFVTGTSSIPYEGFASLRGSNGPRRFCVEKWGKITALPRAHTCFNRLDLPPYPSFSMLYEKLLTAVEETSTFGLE
# UniProt P49448, sequence (P49448 whole entry, looked up): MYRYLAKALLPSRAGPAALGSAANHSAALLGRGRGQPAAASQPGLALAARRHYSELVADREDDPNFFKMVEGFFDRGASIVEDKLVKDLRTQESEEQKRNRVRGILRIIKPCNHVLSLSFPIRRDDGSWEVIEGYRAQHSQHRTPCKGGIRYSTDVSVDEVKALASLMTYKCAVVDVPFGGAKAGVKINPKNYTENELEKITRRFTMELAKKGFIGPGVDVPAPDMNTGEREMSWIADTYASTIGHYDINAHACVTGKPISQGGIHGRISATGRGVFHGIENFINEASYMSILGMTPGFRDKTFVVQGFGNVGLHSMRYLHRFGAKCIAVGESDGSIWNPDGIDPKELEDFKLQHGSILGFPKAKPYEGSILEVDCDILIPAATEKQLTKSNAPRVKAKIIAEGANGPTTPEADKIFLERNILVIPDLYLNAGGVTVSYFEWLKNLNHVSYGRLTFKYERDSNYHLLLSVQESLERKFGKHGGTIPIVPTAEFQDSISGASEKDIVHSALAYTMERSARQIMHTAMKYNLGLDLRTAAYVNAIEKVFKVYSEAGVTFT
# UniProt Q96A47, sequence (Q96A47 whole entry, looked up): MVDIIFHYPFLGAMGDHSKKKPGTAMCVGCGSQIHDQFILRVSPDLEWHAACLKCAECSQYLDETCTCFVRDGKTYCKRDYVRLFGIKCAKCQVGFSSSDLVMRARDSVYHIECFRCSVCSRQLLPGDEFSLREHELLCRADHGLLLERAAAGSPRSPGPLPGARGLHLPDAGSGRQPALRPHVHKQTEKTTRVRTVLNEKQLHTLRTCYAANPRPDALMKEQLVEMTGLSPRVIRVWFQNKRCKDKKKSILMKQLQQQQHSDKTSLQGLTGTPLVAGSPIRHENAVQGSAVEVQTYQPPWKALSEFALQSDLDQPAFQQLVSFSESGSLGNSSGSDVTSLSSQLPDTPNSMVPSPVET
# UniProt Q9H079, sequence (Q9H079 whole entry, looked up): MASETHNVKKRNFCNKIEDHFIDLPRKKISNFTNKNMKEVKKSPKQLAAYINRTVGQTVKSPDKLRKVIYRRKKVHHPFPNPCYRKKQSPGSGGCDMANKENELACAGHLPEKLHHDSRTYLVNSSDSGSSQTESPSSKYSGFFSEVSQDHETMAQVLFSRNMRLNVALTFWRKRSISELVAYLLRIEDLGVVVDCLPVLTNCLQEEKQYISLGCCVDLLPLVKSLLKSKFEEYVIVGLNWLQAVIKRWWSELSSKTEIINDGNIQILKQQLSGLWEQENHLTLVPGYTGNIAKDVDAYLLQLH
# UniProt Q9P107, sequence (Q9P107 whole entry, looked up): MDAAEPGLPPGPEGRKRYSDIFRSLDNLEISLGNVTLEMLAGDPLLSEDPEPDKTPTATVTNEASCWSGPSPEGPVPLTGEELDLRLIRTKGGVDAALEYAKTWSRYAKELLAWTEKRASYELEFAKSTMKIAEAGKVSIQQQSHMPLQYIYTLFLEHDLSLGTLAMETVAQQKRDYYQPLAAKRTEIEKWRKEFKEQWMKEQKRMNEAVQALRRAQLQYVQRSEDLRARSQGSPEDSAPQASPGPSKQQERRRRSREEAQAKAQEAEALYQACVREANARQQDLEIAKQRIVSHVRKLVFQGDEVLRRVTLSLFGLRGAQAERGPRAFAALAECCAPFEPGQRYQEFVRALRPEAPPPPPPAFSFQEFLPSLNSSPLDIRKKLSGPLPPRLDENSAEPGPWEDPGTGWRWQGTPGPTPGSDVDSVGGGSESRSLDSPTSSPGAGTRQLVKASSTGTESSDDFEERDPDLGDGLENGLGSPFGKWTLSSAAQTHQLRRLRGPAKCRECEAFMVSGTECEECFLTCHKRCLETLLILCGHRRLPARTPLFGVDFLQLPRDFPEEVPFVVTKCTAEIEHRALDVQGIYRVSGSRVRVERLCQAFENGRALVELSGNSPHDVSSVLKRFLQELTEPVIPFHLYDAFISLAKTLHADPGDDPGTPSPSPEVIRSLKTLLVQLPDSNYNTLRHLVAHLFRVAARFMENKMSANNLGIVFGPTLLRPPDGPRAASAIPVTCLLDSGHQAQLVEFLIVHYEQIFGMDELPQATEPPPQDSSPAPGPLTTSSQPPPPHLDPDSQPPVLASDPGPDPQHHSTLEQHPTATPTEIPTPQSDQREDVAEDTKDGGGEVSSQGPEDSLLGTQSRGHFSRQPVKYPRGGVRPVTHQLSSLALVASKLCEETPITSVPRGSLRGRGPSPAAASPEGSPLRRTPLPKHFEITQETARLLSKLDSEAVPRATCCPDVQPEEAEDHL
Target,log2 fold change (lapatinib),log2 fold change (crizotinib),log2 fold change [1],log2 fold change (duvelisib),log2 fold change (gandotinib),log2 fold change (tozasertib),log2 fold change (doramapimod),log2 fold change [2],log2 fold change (pictilisib),log2 fold change (bafetinib)
KATNBL1 (UniProt Q9H079),-0.013,-0.066,0.05,0.164,-0.021,0.169,-0.069,0.01,–,–
HOMER3 (UniProt Q9NSC5),0.091,0.021,0.048,–,0.061,–,0.016,-0.072,0.42 (active),0.234
IMMT (UniProt C9J406),0.017,-0.116,-0.461 (active),0.003,0.048,0.015,-0.034,0.168,0.082,0.03
JAK3 (UniProt P52333),-0.002,0.051,0.418,–,-0.526,–,-0.081,-0.612 (active),0.01,0.14
IPP (UniProt Q9Y573),0.04,–,0.067,-0.016,-0.172,0.078,–,0.074,–,–
ITPRIP (UniProt Q8IWB1),–,–,–,0.179,–,–,–,–,–,–
ITPKA (UniProt P23677),-0.043,-0.012,-0.012,-0.038,-0.012,0.051,0.016,0.051,-0.055,-0.043
HDHD5 (UniProt Q9BXW7),0.011,-0.017,-0.147,0.058,-0.005,0.059,0.131,0.116,0.012,0.033
HYDIN (UniProt Q4G0P3),0.037,–,–,0.179,–,0.041,–,–,–,–
ISOC2 (UniProt Q96AB3),-0.036,0.023,0.05,-0.038,-0.076,-0.065,-0.014,0.095,0.038,-0.058
GPN2 (UniProt Q9H9Y4),0.041,0.007,-0.035,0.126,0.068,0.015,-0.005,0.106,–,–
HNRNPUL1 (UniProt M0R247),–,–,0.014,–,-0.014,–,–,0.034,0.038,0.008
GORASP1 (UniProt Q9BQQ3),-0.031,0.015,-0.103,-0.018,0.002,-0.087,0.015,-0.028,–,–
"GYPA, A0A2R8Y7F9",–,–,-0.562,–,0.202,–,–,0.17,-0.033,-0.029
HMGA1 isoform 2 (UniProt P17096),-0.005,0.125,0.731 (active),-0.011,-0.26,–,-0.274,-0.491,–,–
GMIP (UniProt Q9P107),-0.046,-0.006,0.029,-0.005,-0.024,-0.014,-0.049,0.041,-0.015,-0.068
ISL2 (UniProt Q96A47),–,0.001,0.609 (active),0.006,-0.104,–,-0.074,-0.096,0,-0.055

Target,log2 fold change (lapatinib),log2 fold change (crizotinib),log2 fold change [1],log2 fold change (duvelisib),log2 fold change (gandotinib),log2 fold change (tozasertib),log2 fold change (doramapimod),log2 fold change [2],log2 fold change (pictilisib),log2 fold change (bafetinib)
GPLD1 (UniProt P80108),–,-0.108,–,-0.049,–,–,0.081,–,–,–
HNRNPD (UniProt D6RF44),–,-0.086,–,–,–,–,0,–,–,–
GLUD2 (UniProt P49448),-0.009,-0.097,-0.004,0.001,0.099,0.03,-0.028,0.024,0.144,0.049
GTPBP6 (UniProt O43824),–,–,0.149,-0.003,0.156,0.023,–,-0.023,–,–
ITPR2 (UniProt Q14571),-0.571,–,–,-0.004,–,–,–,–,–,–
GSTM2 (UniProt P28161),-0.024,–,0.121,-0.067,-0.042,0.02,–,-0.079,-0.011,-0.011
H3-3A (UniProt P84243),0.028,0.046,0,–,0.016,-0.083,-0.062,0.03,-0.018,-0.049
GPA33 (UniProt Q99795),-0.064,–,-0.584 (active),0.154,0.567 (active),-0.015,–,0.554,0.059,-0.051
HECW2 (UniProt Q9P2P5),–,-0.075,–,-0.088,–,0.165,0.24,–,–,–
ITM2B (UniProt Q9Y287),–,0.005,-0.061,0.033,-0.037,–,0.007,0.138,-0.087,-0.032
HLCS (UniProt P50747),-0.026,-0.009,0.199,0.016,-0.002,0.006,0.026,-0.007,-0.022,-0.045
IGFBP4 (UniProt P22692),-0.007,-0.042,0,-0.029,0.019,–,0.014,0.095,0.015,-0.149
HNRNPM (UniProt M0QZM1),–,-0.07,–,-0.06,–,0.075,-0.017,–,0.076,-0.243
HMGN5 (UniProt Q5JSK9),-0.04,–,–,–,–,0.074,–,–,0.017,-0.04
IRF2BPL (UniProt Q9H1B7),0.017,-0.006,-0.216,0.006,0.07,-0.005,-0.004,0.075,0.024,-0.015
ITGB1BP2 (UniProt Q9UKP3),–,–,-0.18,-0.005,0.86 (active),-0.259,–,0.548,–,–
IRS2 (UniProt Q9Y4H2),-0.128,-0.186,-0.578 (active),0,0.296,–,0.019,0.307,0.023,0.031
